What was measured:
Test in all cases: PBM binding z-score (relative to random genomic background probes); higher = stronger binding; sequences stand for … in GC…GCGATTGACAGCGTAGAATGAAGG
[1] = test system: FXR:RXRa (NR concentration 270 nM, RXRa partner concentration 90 nM)
Outline: (§1)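 For binding z-scores, the reference was random background probes on custom Agilent 4×180K protein-binding microarrays. These arrays were incubated 1 h with ligand-free nuclear receptor dimers in PBS pH 7.4, 2% milk, 0.02% Triton X-100, 1 mM DTT, 0.2 mg/mL BSA and 0.4 mg/ml salmon testes DNA. Fluorescence was scanned after antibody detection of each partner (one per run) and regression-normalized.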

[2] = test system: LXRa:RXRa (NR concentration 270 nM, RXRa partner concentration 90 nM)
Outline: as §1

[3] = test system: LXRa homodimer (NR concentration 270 nM)
Outline: as §1

[4] = test system: LXRb:RXRa (NR concentration 270 nM, RXRa partner concentration 90 nM)
Outline: as §1

[5] = test system: LXRb homodimer (NR concentration 270 nM)
Outline: as §1

[6] = test system: PPARa:RXRa (NR concentration 270 nM, RXRa partner concentration 90 nM)
Outline: as §1

[7] = test system: PPARg:RXRa (NR concentration 180 nM, RXRa partner concentration 90 nM)
Outline: as §1

[8] = test system: PPARg:RXRa 270nM:90nM, anti-RXR (NR concentration 270 nM, RXRa partner concentration 90 nM)
Outline: as §1

[9] = test system: PPARg:RXRa 30nM:10nM, anti-RXR (NR concentration 30 nM, RXRa partner concentration 10 nM)
Outline: as §1

[10] = test system: PPARg:RXRa 90nM:30nM, anti-RXR (NR concentration 90 nM, RXRa partner concentration 30 nM)
Outline: as §1

[11] = test system: PPARg:RXRa DBDmut IVT, anti-RXR (DBD mutation: RXRa K156A/R161A, NR concentration 270 nM, RXRa partner concentration 90 nM)
Outline: as §1

[12] = test system: PPARg:RXRa IVT, anti-PPARg (NR concentration 270 nM, RXRa partner concentration 90 nM)
Outline: as §1

[13] = test system: PPARg DBDmut:RXRa IVT, anti-PPARg (DBD mutation: PPARg1 K132A/R137A, NR concentration 270 nM, RXRa partner concentration 90 nM)
Outline: as §1

[14] = test system: PPARg DBDmut IVT, anti-PPARg (DBD mutation: PPARg1 K132A/R137A, NR concentration 270 nM)
Outline: as §1

[15] = test system: PPARg homodimer (NR concentration 180 nM)
Outline: as §1

[16] = test system: PXR:RXRa (NR concentration 270 nM, RXRa partner concentration 90 nM)
Outline: as §1

[17] = test system: PXR homodimer (NR concentration 270 nM)
Outline: as §1

[18] = test system: RARa:RXR (NR concentration 270 nM, RXRa partner concentration 90 nM)
Outline: as §1

[19] = test system: RARa homodimer (NR concentration 270 nM)
Outline: as §1

[20] = test system: RARb:RXRa (NR concentration 270 nM, RXRa partner concentration 90 nM)
Outline: as §1

Row | Sequence | PBM binding z-score [1] | PBM binding z-score [2] | PBM binding z-score [3] | PBM binding z-score [4] | PBM binding z-score [5] | PBM binding z-score [6] | PBM binding z-score [7] | PBM binding z-score [8] | PBM binding z-score [9] | PBM binding z-score [10] | PBM binding z-score [11] | PBM binding z-score [12] | PBM binding z-score [13] | PBM binding z-score [14] | PBM binding z-score [15] | PBM binding z-score [16] | PBM binding z-score [17] | PBM binding z-score [18] | PBM binding z-score [19] | PBM binding z-score [20]
1 | ATCGAGAGGTCGAGGTGAGTATAGAGAAAGGGAA | 2.84 | 2.37 | -0.153 | 1.78 | -0.102 | 3.68 | 2.19 | 2.16 | 0.414 | 1.15 | -0.102 | 1.75 | 0.955 | 0.168 | 0.817 | 1.9 | -0.0163 | 2.63 | -0.363 | 3.14
2 | TCGAGTAGATTACCAATGGGGCATTCAGCTTTCT | -0.309 | -0.307 | -0.306 | 0.0449 | -0.399 | -0.126 | -0.221 | -0.0351 | 0.935 | 0.435 | 0.795 | -0.396 | -0.19 | -0.114 | -0.291 | -0.345 | -0.382 | -0.208 | -0.677 | -0.295
3 | CATCCAAGGTCAGAGAGGTCAGTGAATGCCGAGT | 6.31 | 5.84 | 4.54 | 4.58 | 1.57 | 5.23 | 4.13 | 4.43 | 1.5 | 2.83 | 2.91 | 3.85 | 0.635 | -0.591 | 4.41 | 6.17 | 12 | 5.72 | 3.06 | 5.38

— the supplement of paper PMC6555819
